# Assay results from PubChem BioAssay AID1159580 (chemical genetic matrix, 2015).
# About 2,000 (36%) of roughly 5,500 compounds were called active. About 18% were inconclusive and are not listed. The list shows a part of the results. A number with no mark means an inactive call. No stated cut-off is given here; in the data, active means normalized growth mostly below about 0.91 (no sharp cut-off); inconclusive means no clear call, values can overlap the other calls; inactive means mostly above about 0.92.
# Test: chemical genetic growth profiling, strain panel (AID 1159580);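 further: tested at 20 µM; growth read once vehicle control cultures reached saturation at 30 °C; 1 = growth at the plate median or of vehicle wells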
# Settings: growth OD
compound,measurement,setting,value
CC(NCCC(c1ccccc1)c1ccccc1)c1ccccc1 (configuration not stated),normalized growth,"S. cerevisiae deletion strains, locus YJR075W, strain HOC1, stronger effect = lower value",0.875 (active)
same,normalized growth,"S. cerevisiae deletion strains, locus YKL009W, strain mrt4, stronger effect = lower value",0.944
same,normalized growth,"S. cerevisiae deletion strains, locus YKL068W, stronger effect = lower value",0.981
same,normalized growth,"S. cerevisiae deletion strains, locus YKL085W, strain MDH1 (second series), stronger effect = lower value",0.985
same,normalized growth,"S. cerevisiae deletion strains, locus YKL085W, strain MDH1, stronger effect = lower value",0.985
same,normalized growth,"S. cerevisiae deletion strains, locus YKL160W, strain elf1, stronger effect = lower value",0.908
same,normalized growth,"S. cerevisiae deletion strains, locus YKL190W, strain CNB1, stronger effect = lower value",0.988
same,normalized growth,"S. cerevisiae deletion strains, locus YKR001C, strain vps1, stronger effect = lower value",0.936
same,normalized growth,"S. cerevisiae deletion strains, locus YKR026C, strain gcn3, stronger effect = lower value",1.01
same,normalized growth,"S. cerevisiae deletion strains, locus YKR091W, strain srl3, stronger effect = lower value",1
same,normalized growth,"S. cerevisiae deletion strains, locus YLL001W, strain dnm1, stronger effect = lower value",0.945
same,normalized growth,"S. cerevisiae deletion strains, locus YLL026W, stronger effect = lower value",0.981
same,normalized growth,"S. cerevisiae deletion strains, locus YLL041C, strain sdh2, stronger effect = lower value",0.997
same,normalized growth,"S. cerevisiae deletion strains, locus YLR027C, strain aat2, stronger effect = lower value",0.934
same,normalized growth,"S. cerevisiae deletion strains, locus YLR039C, strain RIC1, stronger effect = lower value",1.28
same,normalized growth,"S. cerevisiae deletion strains, locus YLR058C, strain SHM2, stronger effect = lower value",0.958
same,normalized growth,"S. cerevisiae deletion strains, locus YLR102C, strain apc9, stronger effect = lower value",0.985
same,normalized growth,"S. cerevisiae deletion strains, locus YLR113W, strain HOG1, stronger effect = lower value",1.01
same,normalized growth,"S. cerevisiae deletion strains, locus YLR221C, strain rsa3, stronger effect = lower value",0.937
same,normalized growth,"S. cerevisiae deletion strains, locus YLR258W, strain gsy2, stronger effect = lower value",0.974
same,normalized growth,"S. cerevisiae deletion strains, locus YLR262C, strain YPT6 (second series), stronger effect = lower value",0.986
same,normalized growth,"S. cerevisiae deletion strains, locus YLR262C, strain YPT6, stronger effect = lower value",1.16
same,normalized growth,"S. cerevisiae deletion strains, locus YLR268W, strain sec22, stronger effect = lower value",0.989
same,normalized growth,"S. cerevisiae deletion strains, locus YLR320W, strain mms22, stronger effect = lower value",0.898
same,normalized growth,"S. cerevisiae deletion strains, locus YLR330W, strain CHS5, stronger effect = lower value",0.992
same,normalized growth,"S. cerevisiae deletion strains, locus YLR342W, strain FKS1 (second series), stronger effect = lower value",0.885
same,normalized growth,"S. cerevisiae deletion strains, locus YLR342W, strain FKS1, stronger effect = lower value",0.993
same,normalized growth,"S. cerevisiae deletion strains, locus YLR357W, strain rsc2, stronger effect = lower value",1
same,normalized growth,"S. cerevisiae deletion strains, locus YLR370C, strain arc18, stronger effect = lower value",0.822 (active)
same,normalized growth,"S. cerevisiae deletion strains, locus YLR371W, strain rom2, stronger effect = lower value",0.97
same,normalized growth,"S. cerevisiae deletion strains, locus YLR384C, strain iki3, stronger effect = lower value",1
same,normalized growth,"S. cerevisiae deletion strains, locus YLR418C, strain cdc73, stronger effect = lower value",0.857
same,normalized growth,"S. cerevisiae deletion strains, locus YML016C, strain PPZ1, stronger effect = lower value",0.977
same,normalized growth,"S. cerevisiae deletion strains, locus YML032C, strain rad52, stronger effect = lower value",0.937
same,normalized growth,"S. cerevisiae deletion strains, locus YML120C, strain ndi1, stronger effect = lower value",0.886 (active)
same,normalized growth,"S. cerevisiae deletion strains, locus YML124C, strain tub3, stronger effect = lower value",0.991
same,normalized growth,"S. cerevisiae deletion strains, locus YMR058W, strain fet3, stronger effect = lower value",0.849 (active)
same,normalized growth,"S. cerevisiae deletion strains, locus YMR078C, strain ctf18, stronger effect = lower value",0.99
same,normalized growth,"S. cerevisiae deletion strains, locus YMR125W, strain sto1, stronger effect = lower value",0.946
same,normalized growth,"S. cerevisiae deletion strains, locus YMR129W, stronger effect = lower value",0.997
same,normalized growth,"S. cerevisiae deletion strains, locus YMR205C, strain PFK2, stronger effect = lower value",0.963
same,normalized growth,"S. cerevisiae deletion strains, locus YMR223W, strain ubp8, stronger effect = lower value",0.933
same,normalized growth,"S. cerevisiae deletion strains, locus YMR231W, strain pep5, stronger effect = lower value",0.731 (active)
same,normalized growth,"S. cerevisiae deletion strains, locus YMR263W, strain SAP30, stronger effect = lower value",0.942
same,normalized growth,"S. cerevisiae deletion strains, locus YMR307W, strain GAS1, stronger effect = lower value",0.986
same,normalized growth,"S. cerevisiae deletion strains, locus YNL067W, strain RPL9B, stronger effect = lower value",0.948
same,normalized growth,"S. cerevisiae deletion strains, locus YNL071W, strain lat1, stronger effect = lower value",0.953
same,normalized growth,"S. cerevisiae deletion strains, locus YNL128W, strain TEP1, stronger effect = lower value",0.884
same,normalized growth,"S. cerevisiae deletion strains, locus YNL153C, strain GIM3, stronger effect = lower value",0.921
same,normalized growth,"S. cerevisiae deletion strains, locus YNL183C, strain NPR1, stronger effect = lower value",0.933
same,normalized growth,"S. cerevisiae deletion strains, locus YNL209W, strain ssb2, stronger effect = lower value",0.888 (active)
same,normalized growth,"S. cerevisiae deletion strains, locus YNL233W, strain BNI4, stronger effect = lower value",0.927
same,normalized growth,"S. cerevisiae deletion strains, locus YNL248C, strain rpa49, stronger effect = lower value",0.904
same,normalized growth,"S. cerevisiae deletion strains, locus YNL250W, strain rad50, stronger effect = lower value",0.943
same,normalized growth,"S. cerevisiae deletion strains, locus YNL271C, strain bni1, stronger effect = lower value",0.99
same,normalized growth,"S. cerevisiae deletion strains, locus YNL298W, strain CLA4, stronger effect = lower value",0.974
same,normalized growth,"S. cerevisiae deletion strains, locus YNL307C, strain MCK1, stronger effect = lower value",0.974
same,normalized growth,"S. cerevisiae deletion strains, locus YNL322C, strain KRE1 (second series), stronger effect = lower value",1.03
same,normalized growth,"S. cerevisiae deletion strains, locus YNL322C, strain KRE1, stronger effect = lower value",0.97
same,normalized growth,"S. cerevisiae deletion strains, locus YNR049C, strain mso1, stronger effect = lower value",1
same,normalized growth,"S. cerevisiae deletion strains, locus YNR052C, strain pop2, stronger effect = lower value",0.92
same,normalized growth,"S. cerevisiae deletion strains, locus YOL006C, strain TOP1, stronger effect = lower value",0.468 (active)
same,normalized growth,"S. cerevisiae deletion strains, locus YOL012C, strain htz1",0.924
same,normalized growth,"S. cerevisiae deletion strains, locus YOL147C, strain pex11, stronger effect = lower value",1
same,normalized growth,"S. cerevisiae deletion strains, locus YOR001W, strain rrp6, stronger effect = lower value",0.887 (active)
same,normalized growth,"S. cerevisiae deletion strains, locus YOR061W, strain CKA2, stronger effect = lower value",0.938
same,normalized growth,"S. cerevisiae deletion strains, locus YOR069W, strain VPS5, stronger effect = lower value",0.986
same,normalized growth,"S. cerevisiae deletion strains, locus YOR070C, strain gyp1, stronger effect = lower value",0.908 (active)
same,normalized growth,"S. cerevisiae deletion strains, locus YOR080W, strain dia2, stronger effect = lower value",1
same,normalized growth,"S. cerevisiae deletion strains, locus YOR083W, strain WHI5, stronger effect = lower value",0.846 (active)
same,normalized growth,"S. cerevisiae deletion strains, locus YOR106W, strain vam3, stronger effect = lower value",0.618 (active)
same,normalized growth,"S. cerevisiae deletion strains, locus YOR136W, strain idh2, stronger effect = lower value",0.907 (active)
same,normalized growth,"S. cerevisiae deletion strains, locus YOR144C, strain elg1, stronger effect = lower value",0.989
same,normalized growth,"S. cerevisiae deletion strains, locus YOR184W, strain ser1, stronger effect = lower value",1.01
same,normalized growth,"S. cerevisiae deletion strains, locus YOR231W, strain MKK1, stronger effect = lower value",0.992
same,normalized growth,"S. cerevisiae deletion strains, locus YOR265W, strain rbl2, stronger effect = lower value",1
same,normalized growth,"S. cerevisiae deletion strains, locus YOR270C, strain vph1, stronger effect = lower value",0.375 (active)
same,normalized growth,"S. cerevisiae deletion strains, locus YOR290C, strain snf2, stronger effect = lower value",0.837 (active)
same,normalized growth,"S. cerevisiae deletion strains, locus YOR316C, strain cot1, stronger effect = lower value",0.98
same,normalized growth,"S. cerevisiae deletion strains, locus YPL051W, strain arl3, stronger effect = lower value",0.767 (active)
same,normalized growth,"S. cerevisiae deletion strains, locus YPL055C, strain LGE1, stronger effect = lower value",0.782
same,normalized growth,"S. cerevisiae deletion strains, locus YPL078C, strain atp4, stronger effect = lower value",0.939
same,normalized growth,"S. cerevisiae deletion strains, locus YPL106C, strain sse1, stronger effect = lower value",1.08
same,normalized growth,"S. cerevisiae deletion strains, locus YPL240C, strain hsp82, stronger effect = lower value",0.999
same,normalized growth,"S. cerevisiae deletion strains, locus YPL241C, strain CIN2, stronger effect = lower value",0.985
same,normalized growth,"S. cerevisiae deletion strains, locus YPL256C, strain CLN2, stronger effect = lower value",0.972
same,normalized growth,"S. cerevisiae deletion strains, locus YPR119W, strain clb2, stronger effect = lower value",0.994
same,normalized growth,"S. cerevisiae deletion strains, locus YPR141C, strain kar3, stronger effect = lower value",0.969
same,normalized growth,"S. cerevisiae deletion strains, locus YPR163C, strain tif3, stronger effect = lower value",0.872 (active)
same,normalized growth,"S. cerevisiae deletion strains, locus YPR167C, strain met16, stronger effect = lower value",0.977
same,normalized growth,"S. cerevisiae deletion strains, strain wtn01, stronger effect = lower value",0.964
same,normalized growth,"S. cerevisiae strains, strain wild type, stronger effect = lower value",0.974
